Results on 13 compounds are retold here after PubChem BioAssay.

A short description of assay [1]: optical density shifts of acrAB sulA E. coli – strain DRC41, OD650, 48 h, E. coli filamentation inducer project, primary screen (AID 1152).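 Note: E. coli MC1000 strain DRC41 lacking acrAB efflux pump and sulA.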 The conditions noted are these: higher = more signal, called active from +8 up or from −8 down.
Assay [2] is described as follows: probe aLefty1 binding on compound microarray – biochemical, small-molecule microarray, 635/667 nm fluorescence, primary screen (AID 1153).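 Note: score merges spot fluorescence with signal-to-noise ratio from the scanned slide images.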 The conditions noted are these: higher = more signal.
Assay [3] is described as follows: plasmodial surface anion channel blockers, osmotic lysis – cell-based, P. falciparum Indochina, OD700, 1 h, primary screen (AID 1154). The conditions noted are these: P. falciparum Indochina infected RBC osmotic lysis, higher = more signal, called active from +8 up or from −8 down.
Assay [4] can be described thus: plasmodial surface anion channel blockers, osmotic lysis – cell-based, P. falciparum Indochina, OD700, 2 h, primary screen (AID 1155).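 Note: lysis reports solute entry through the parasite surface anion channel PSAC.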 The note with it: P. falciparum Indochina infected erythrocytes, higher = more signal, called active from +8 up or from −8 down.
Assay [5] in a line: changes in parasitized red cell lysis, either direction – P. falciparum Indochina, OD700, 3 h, PSAC antagonist project, primary screen (AID 1156). The note with it: P. falciparum-infected erythrocytes, osmotic lysis, higher = more signal, called active from +8 up or from −8 down.
A short description of assay [6]: plasmodial surface anion channel blockers, osmotic lysis – cell-based, P. falciparum Indochina, OD700, 18 h, primary screen (AID 1157). The note with it: P. falciparum Indochina infected erythrocytes, osmotic lysis OD700, 18 h; higher = more signal, called active from +8 up or from −8 down.
The nature of assay [7]: S6 kinase pathway phospho-S6 level changes – cell-based, A549, cytoblot, luminescence, serum-stimulated, primary screen (AID 1158).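 Note: serum-stimulated A549 lung adenocarcinoma cells; signal is phosphorylated S6 detected by cytoblot immunostaining with HRP secondary.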 The note with it: 5 h, higher = more signal.
The target of assay [8] is NADPH oxidase 2 (Homo sapiens) (UniProt P04839). Nature of the assay: compounds shifting NOX2 Amplex Red fluorescence – cell-based, HEK293-NOX2, PMA-stimulated, NOX inhibitor project, primary screen (AID 1159). Note: test concentration not given here. The note with it: 45 min, higher = more signal, called active from +8 up or from −8 down.
Chain of NADPH oxidase 2 (Homo sapiens) (P04839 whole entry, looked up): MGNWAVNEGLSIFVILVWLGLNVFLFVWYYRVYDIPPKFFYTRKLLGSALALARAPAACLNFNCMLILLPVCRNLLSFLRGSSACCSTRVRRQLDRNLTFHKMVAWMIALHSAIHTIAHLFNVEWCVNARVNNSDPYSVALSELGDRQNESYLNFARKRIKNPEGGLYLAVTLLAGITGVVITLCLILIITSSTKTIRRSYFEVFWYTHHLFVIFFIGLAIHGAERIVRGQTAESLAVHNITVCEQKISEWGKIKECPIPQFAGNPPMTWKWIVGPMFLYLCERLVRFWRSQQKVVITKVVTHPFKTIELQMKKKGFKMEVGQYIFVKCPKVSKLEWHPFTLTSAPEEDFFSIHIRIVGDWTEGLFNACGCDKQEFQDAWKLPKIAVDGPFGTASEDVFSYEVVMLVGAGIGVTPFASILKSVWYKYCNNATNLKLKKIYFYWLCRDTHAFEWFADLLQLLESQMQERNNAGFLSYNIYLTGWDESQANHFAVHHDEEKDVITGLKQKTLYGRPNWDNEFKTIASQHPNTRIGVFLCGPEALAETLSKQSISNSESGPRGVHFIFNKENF
In assay [9] the target is NADPH oxidase 4 (Homo sapiens) (UniProt Q9NPH5). Nature of the assay: compounds shifting NOX4 Amplex Red fluorescence – cell-based, HEK293-NOX4, tetracycline-induced, NOX inhibitor project, primary screen (AID 1160). The conditions noted are these: HEK293-NOX4, Amplex Red H2O2 fluorescence, 45 min; higher = more signal, called active from +8 up or from −8 down.
Chain of NADPH oxidase 4 (Homo sapiens) (Q9NPH5 whole entry, looked up): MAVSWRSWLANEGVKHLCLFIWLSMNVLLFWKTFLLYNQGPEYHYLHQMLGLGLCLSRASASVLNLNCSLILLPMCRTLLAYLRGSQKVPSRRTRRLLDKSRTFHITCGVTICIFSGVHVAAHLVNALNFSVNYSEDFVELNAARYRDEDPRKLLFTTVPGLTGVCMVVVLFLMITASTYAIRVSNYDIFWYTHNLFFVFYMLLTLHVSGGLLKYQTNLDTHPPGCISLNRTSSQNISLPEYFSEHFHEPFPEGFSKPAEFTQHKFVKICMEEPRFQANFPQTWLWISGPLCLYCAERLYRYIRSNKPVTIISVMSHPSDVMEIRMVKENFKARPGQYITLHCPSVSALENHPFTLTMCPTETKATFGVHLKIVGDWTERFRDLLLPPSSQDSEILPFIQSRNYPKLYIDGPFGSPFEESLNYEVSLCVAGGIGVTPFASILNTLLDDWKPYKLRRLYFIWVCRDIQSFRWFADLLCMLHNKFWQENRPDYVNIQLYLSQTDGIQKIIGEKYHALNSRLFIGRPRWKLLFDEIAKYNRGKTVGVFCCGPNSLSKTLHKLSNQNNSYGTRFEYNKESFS
Assay [10] addresses NADPH oxidase 5 (Homo sapiens) (UniProt Q96PH1). Nature of the assay: compounds shifting NOX5 Amplex Red fluorescence – cell-based, HEK293-NOX5, NOX inhibitor project, primary screen (AID 1161). The note with it: HEK293-NOX5, ionomycin, 45 min, higher = more signal.

Activity calls are given as the source filed them.

Chain of NADPH oxidase 5 (Homo sapiens) (Q96PH1 whole entry, looked up): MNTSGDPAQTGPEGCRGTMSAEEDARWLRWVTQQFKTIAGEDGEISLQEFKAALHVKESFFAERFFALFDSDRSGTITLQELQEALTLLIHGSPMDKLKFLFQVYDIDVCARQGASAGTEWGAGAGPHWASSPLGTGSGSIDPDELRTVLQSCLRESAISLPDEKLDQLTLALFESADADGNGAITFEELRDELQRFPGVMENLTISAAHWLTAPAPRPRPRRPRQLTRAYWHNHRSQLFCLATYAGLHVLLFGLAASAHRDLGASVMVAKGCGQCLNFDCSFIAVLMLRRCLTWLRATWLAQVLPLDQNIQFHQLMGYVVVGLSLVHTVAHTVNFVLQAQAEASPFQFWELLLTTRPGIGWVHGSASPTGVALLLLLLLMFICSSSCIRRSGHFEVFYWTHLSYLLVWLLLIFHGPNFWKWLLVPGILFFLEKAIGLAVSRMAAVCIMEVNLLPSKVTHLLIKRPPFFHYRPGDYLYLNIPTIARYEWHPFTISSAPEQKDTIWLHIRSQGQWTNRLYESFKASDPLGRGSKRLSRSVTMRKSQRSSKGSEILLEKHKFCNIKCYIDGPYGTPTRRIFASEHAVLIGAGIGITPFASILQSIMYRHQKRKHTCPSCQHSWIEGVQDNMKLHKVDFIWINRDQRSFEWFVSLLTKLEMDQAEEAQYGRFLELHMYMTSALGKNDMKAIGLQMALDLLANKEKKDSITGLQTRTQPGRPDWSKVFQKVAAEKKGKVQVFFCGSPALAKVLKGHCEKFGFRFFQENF

As for `C=C1C(=O)C=C2CN(C(=O)c3ccccc3)[C@@](Cc3ccc(F)cc3)(C(=O)OC)[C@@H]12`, the z-score in [1] is -2.05 (inactive); in assay [3] it was -0.0775 (inactive); in [4], -1.39 (inactive); in [5] it was -1.69 (inactive); in assay [6] it was -1.83 (inactive); in assay [7], -1.06. In addition, the z-score was -3.94 (inactive) in assay [8], -4.76 (inactive) in assay [9] and -3.73 in [10]. In assay [2], this compound yielded a composite z-score of 0.676.

With `C=C(COC)C(=O)CC[C@H](OC(C)=O)c1ccc(CO)o1`, the z-score is 0.82 (inactive) in assay [1]; 0.421 (inactive) in assay [3]; 0.112 (inactive) in assay [4]; -0.0728 (inactive) in assay [5]; -1.12 (inactive) in [6]; 0.555 in assay [7]. Also, the z-score in assay [8] is -1.04 (inactive); in assay [9], -0.207 (inactive); in [10], -1.31. For the same compound, in assay [2], the composite z-score was -0.0061.

Turning to `C=C(CCCC)C(=O)CC[C@H](OC(=O)c1ccccc1-c1ccccc1C(=O)O)c1cccc(OCCO)c1`, the z-score in assay [1] was -0.497 (inactive); in assay [3] it was 8.46 (active); in assay [4] it was 1.77 (inactive); in assay [5] it was 1.97 (inactive); in assay [6], 0.478 (inactive); in assay [7] it was -0.363. For the same compound, the z-score in assay [8] is 0.976 (inactive); in assay [9] it was -0.462 (inactive); in assay [10], -1.74. The composite z-score in assay [2] is -0.147.

On to `COC(=O)[C@H]1N=C(c2ccc(OCCCO)cc2)O[C@H]1c1ccccc1N=[N+]=[N-]`, for which the z-score in assay [1] is -0.33 (inactive); in [3] it was 29.3 (active); in assay [4] it was 24.7 (active); in assay [5], 2.2 (inactive); in assay [6] it was 4.48 (inactive); in assay [7], 0.352. The z-score in assay [8] was -1.69 (inactive); in assay [9], -0.0764 (inactive); in [10], -2.1. Further, the composite z-score in assay [2] came out at 0.527.

With `CN1C(=O)C2C=CC(C(O)c3ccc(I)cc3)N(N(c3ccccc3)c3ccccc3)C2C1=O` (stereo not given), the z-score in assay [1] was -1.27 (inactive); in assay [3] it was 3.99 (inactive); in [4], 1.62 (inactive); in [5], 0.537 (inactive); in assay [6], 1.54 (inactive); in assay [7], -1.19. Besides, the z-score in assay [8] was 0.461 (inactive); in assay [9], 1.23 (inactive); in [10] it was -0.585. Besides, the composite z-score in assay [2] came to 0.193.

As for `CC(C)C[C@@H]1NC(=O)[C@@H]2C[C@H](C(=O)NCCCCCCNC(=O)CS)[C@H](c3ccc(O)cc3)N2C1=O`, the z-score in [1] was 0.81 (inactive); in assay [3], 4.25 (inactive); in assay [4], -0.506 (inactive); in assay [5], 0.75 (inactive); in assay [6], -1.54 (inactive); in assay [7], 0.0377. For the same compound, the results for the z-score in assay [8], in assay [9] and in [10] were 0.569 (inactive), 0.943 (inactive) and -0.706, respectively. The composite z-score in [2] turned out to be 0.197.

For the compound `COc1cc2c(cc1O)C(C)N(Cc1sc3ccccc3c1Cl)CC2` (stereo not given), the z-score in [1] is 0.268 (inactive); in assay [3], 4.05 (inactive); in [4], 2.4 (inactive); in assay [5] it was 0.334 (inactive); in [6], 1.85 (inactive); in assay [7], -0.43. Further, the values for the z-score in assay [8], in assay [9] and in assay [10] were -3.7 (inactive), -2.3 (inactive) and -3.2, respectively. In assay [2], the composite z-score is -0.145.

Consider `CCCCCCc1nc(-c2ccc(OC)nc2)c(C)c2c1[Si](C(C)C)(C(C)C)OC2`, for which the z-score in [1] is 0.579 (inactive); in assay [3] it was 1.74 (inactive); in assay [4], -0.0075 (inactive); in assay [5] it was 0.974 (inactive); in assay [6], -0.349 (inactive); in assay [7] it was 1.34. Further, the z-score in assay [8] was -1.98 (inactive); in assay [9], -0.117 (inactive); in assay [10] it was -2.71. Moreover, the composite z-score in [2] was -0.115.

As for `CCCCCN1CC=CC23O[C@@H]4/C=C\CCCOC(=O)C4[C@H]2C(=O)N(CCCCCO)[C@@H]3C1=O` (stereo not given in full), the z-score in assay [1] is 1.83 (inactive); in assay [3], 0.46 (inactive); in [4], -0.618 (inactive); in assay [5], -1.29 (inactive); in assay [6], -1.27 (inactive); in assay [7] it was -0.0754. Moreover, the z-score in assay [8] is 0.834 (inactive); in [9], 0.0699 (inactive); in [10], 1.41. In assay [2], this compound returned a composite z-score of -0.255.

As to `COc1ccc(NN2C(C(O)c3ccccc3)C=CC3C(=O)N(C4CCCCC4)C(=O)C32)cc1` (stereo not given), the z-score is -0.775 (inactive) in assay [1]; 11.8 (active) in [3]; 2.25 (inactive) in assay [4]; 1.31 (inactive) in assay [5]; 1.22 (inactive) in assay [6]; -0.388 in assay [7]. Moreover, the figures for the z-score in assay [8], in assay [9] and in assay [10] were -2.76 (inactive), -2.65 (inactive) and -2.39, respectively. This compound also showed a composite z-score in [2] of 0.0479.

On to `CN1C(=O)C2C=CC(C(O)c3ccc([N+](=O)[O-])cc3)N(Nc3ccccc3)C2C1=O` (stereo not given), for which the z-score in [1] was -1.93 (inactive); in assay [3], 1.98 (inactive); in assay [4], 1.36 (inactive); in assay [5], 2.88 (inactive); in assay [6] it was 1.44 (inactive); in assay [7] it was -1.06. The z-score is -1.45 (inactive) in assay [8], -5.03 (inactive) in [9] and -3.26 in assay [10]. For the same compound, the composite z-score in assay [2] is 0.658.

Regarding `CO[C@H]1O[C@H](CO)[C@@H](OC(=O)Nc2cccc(F)c2)[C@H](OC(=O)Nc2ccc3c(c2)OCO3)[C@@H]1OC(=O)Nc1ccc2c(c1)OCO2`, the z-score is -0.727 (inactive) in [1]; 12 (active) in assay [3]; 2.05 (inactive) in [4]; 1.16 (inactive) in [5]; 1.18 (inactive) in assay [6]; 0.296 in assay [7]. The z-score was -3.87 (inactive) in assay [8], -1.07 (inactive) in assay [9] and -1.81 in assay [10]. The compound further came in with a composite z-score in assay [2] of 0.37.

As for `COc1c(C)cc(-c2nc(-c3ccccc3)c3c(c2C)CO[Si]3(C(C)C)C(C)C)cc1C`, the z-score in assay [1] is -1.31 (inactive); in [3], 0.614 (inactive); in assay [4], 0.521 (inactive); in assay [5] it was -0.81 (inactive); in assay [6], 0.261 (inactive); in assay [7], 0.564. Moreover, the z-score in assay [8] was -0.41 (inactive); in assay [9] it was 0.529 (inactive); in assay [10], -2.03. For the same compound, in [2], the composite z-score turned out to be 0.0505.
